Among all 2,100 compounds or so, about 650 (31%) were called active. Another 16% or so got no clear call; they are omitted. Calls come from the whole dose curve; as a rule, active = well fitted inhibition curve with a large enough effect; inconclusive = small, poorly fitted or top-dose-only effect; inactive = flat fitted curve, though single readings scatter. This is one part of the list.
Assay: qHTS for inhibitors of Vif-A3G interactions: Cherry picks; note: nearly all actives have a fitted effect of over 80% in size
Conditions: HeLa A3G-eYFP + Vif (tagged APOBEC3G with the HIV-1 protein that degrades it), 24 h; Potency: eYFP fluorescence increase; series mostly up to 36.9 µM
How it was run: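 Cherry-picked compounds tested at several concentrations on A3G-eYFP/Vif HeLa cells for 24 hours; loss of Vif-driven degradation read as eYFP fluorescence by cytometric plate imaging, 488 nm excitation, 500-530 nm emission.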
Potency is the fitted concentration of half-maximal effect.

Potency, inactive:
N#Cc1ccc(-c2cccs2)nc1SCc1c(F)cccc1Cl, O=C(NCc1ccccc1)C(=O)NCC1COc2ccccc2O1 (stereo not drawn), CCOc1ccc(S(=O)(=O)NCc2ccccn2)cc1NC(=O)c1ccccc1, Brc1ccc2c(c1)[C@H]1OCC[C@H]1[C@@H](c1cccs1)N2, CCOc1ccccc1OCC(=O)N/N=C(\C)Cc1ccc(OC)cc1, C=CCOc1c(Cl)cc(C(=S)N2CCCC2)cc1OCC, COc1ccc(OC)c(-c2cc(-c3cccnc3)nc(N)c2C#N)c1, Clc1ccc(-c2csc3ncnc(Sc4nnnn4C4CC4)c23)cc1, COc1ccccc1-c1cc(NC=O)c2ncc(-c3cccc(C(=O)N(C)C)c3)n2c1, O=C(N/N=C/c1ccc([N+](=O)[O-])o1)c1cc(-c2ccc(-c3ccccc3)cc2)nc2ccccc12, Cc1ccc2[nH]c3c(c2c1)CN(C(=O)CN1CC(C)OC(C)C1)CC3 (stereo not drawn), Cn1c(=S)c2[nH]c(SCCN3CCCC3)nc2n(C)c1=O, N#Cc1c(NC(=O)c2ccc([N+](=O)[O-])o2)sc2c1CCC2, O=[N+]([O-])c1cc(O)c2ncccc2c1, CC(/C=N/NC(=O)c1cccc(F)c1)=C\c1ccccc1, CC(C)(C)C(=O)Nc1sc2c(c1C#N)CCN(Cc1ccccc1)C2, CCC(C)Sc1ccc(-c2nc3cc(C)ccn3c2NC2CCCCC2)cc1 (stereo not drawn), CSc1nsc(/C=C/Nc2ccc(F)cc2)c1C#N, C=CCNc1nc(-c2ccccc2)c(C(=O)OCC)cc1C#N, O=C(O)Cc1sc(NC2CCCCC2)nc1-c1ccc(Cl)cc1, CO/N=C\CC(=O)Nc1ccc(Oc2ccccc2)cc1, COC(=O)c1ccccc1NC(=O)C1CC(=O)N(c2ccc(OC)cc2)C1 (stereo not drawn), O=[N+]([O-])c1ccc(N=Nc2ccc(O)c3ccccc23)cc1, COCCCNC(=S)N/N=C/c1ccc(OC)cc1, O=C(CCCCn1c(=O)c2ccccc2n(Cc2ccc(F)cc2)c1=O)NCc1ccco1, CC(C)(C)NCC(=Cc1ccccc1)C(=O)c1ccccc1, O=C(Nc1nc(NC(=O)c2ccco2)n(-c2ccccc2)n1)c1ccccc1, Cc1ccc(F)c(S(=O)(=O)NC(=O)C2(C)CCN2C(=O)Cc2ccc(Cl)cc2Cl)c1 (stereo not drawn), COc1ccc(CN2C(=O)C(C)Nc3ncnc(N4CCc5ccccc5C4)c32)cc1 (stereo not drawn), Cc1cc(NC(=O)COC(=O)c2ccc(S(=O)(=O)N3CCCc4ccccc43)cc2)no1, c1ccc(N=Nc2ccc3cccccc2-3)cc1, Cc1oc(C)c2c(=O)ccc3c(c12)OC(N)=C(C#N)C3c1ccc(F)cc1 (stereo not drawn), COC(=O)c1ccc(Oc2cc(C)nc(SC)n2)cc1, CCc1ccc2nc(SCC(=O)Nc3ccccc3N3CCOCC3)c(C#N)cc2c1, CCS(=O)(=O)N1CCc2cc(C(=O)N3CCN(c4cccc(C(F)(F)F)c4)CC3)ccc21, Cc1cccc(OCCOc2ccccc2C=C(C#N)C#N)c1, Cc1cc(-n2c(C)cc(C(=O)CCl)c2C)no1, Cc1ccc2c(Cl)c(C)c(N3CCCC3)nc2n1, CCOC(=O)c1c(C)oc2ccc(N(C(=O)c3ccncc3)S(=O)(=O)c3ccc(Br)cc3)cc12, CC(=O)Nc1ccc(-c2ccnc3c2CC(C)(C(=O)NCc2ccco2)O3)cc1 (stereo not drawn), Cc1cc(C(=O)N/N=C/c2ccc(C)o2)c2ccccc2n1

Potency, active:
Cn1c(N)c(-c2ccccc2)c2ccc([N+](=O)[O-])cc2c1=O 15.8 µM, CCN(CC)CCCNc1ccc2ncn3c4ccc(O)cc4c(=O)c1c23 18.4 µM, O=C(O)c1cc(-c2ccc(/C=C3/SC(=S)N(Cc4ccccc4)C3=O)o2)ccc1Cl 18.4 µM, CNc1ccc(/C=C/c2ccnc3ccccc23)cc1 18.4 µM, O=C1c2ccccc2-c2onc3c(N4CCN(C5CCCCC5)CC4)cc(NCCO)c1c23 4.61 µM, CCCCN(CCCC)S(=O)(=O)c1ccc(C(=O)Nc2sc3c(c2C(N)=O)CCN(CC)C3)cc1 29.1 µM, Cc1cc(/C=C2\SC(=S)N(Cc3ccco3)C2=O)c(C)n1-c1cccnc1 23.1 µM, COc1cc(/C=C(\C#N)c2nc3ccccc3s2)ccc1OCC(=O)Nc1ccccc1 17.7 µM, N=c1n(CC(=O)c2ccc([N+](=O)[O-])cc2)c2ccccc2n1Cc1ccccc1 18.4 µM, CC(C)(C)NC(=S)N/N=C\c1ccc(-c2ccc([N+](=O)[O-])cc2)o1 20.6 µM, COC(=O)c1cc(NC(=O)c2ccccc2)c(=O)oc1/C=C/Nc1ccc(Oc2ccccc2)cc1 11.6 µM, Cc1cc(NC(=O)CSc2nc3c(C)cccc3cc2C#N)no1 20.6 µM, CCN(CC)c1ccc(/C=C/C(=O)c2ccc(Br)cc2)cc1 25.9 µM, O=C1c2cccc3c(N4CCCCC4)ccc(c23)C(=O)N1c1ccccc1O 1.3 µM, Cc1cc2nc3c(=O)n(C4CCCCC4)c(=O)[nH]c3nc2cc1N 16.4 µM, Cc1ccc(/C(C#N)=C\c2ccc(N3CCOCC3)o2)cc1 19.8 µM, COc1ccc(NC(=O)CSc2nc3c(oc4ccccc43)c(=O)n2Cc2ccco2)cc1Cl 14.6 µM, O=[N+]([O-])c1ccc(N/N=C/c2c[nH]c3ccccc23)c(S(=O)(=O)Nc2ccc(Cl)cc2)c1 18.4 µM, CC1CCN(c2ccc3c(c2)S(=O)(=O)c2cccc(C(=O)NCc4cccc(F)c4)c2C3=O)CC1 14 µM, ClCc1nc2ccccc2n1Cc1ccccc1 16.4 µM, Nc1c(C(=O)c2ccc(Cl)cc2)sc2nc3c(cc12)CCC3 18.4 µM, COc1ccc2nc(SCC(=O)Nc3ccc4sc(C)nc4c3)c(C#N)cc2c1 20.6 µM

Reference: PubChem BioAssay AID651812 (National Center for Advancing Translational Sciences (NCATS), 2012)
